Assay outcomes as filed in PubChem.
FUS yeast rescue – FUS proteinopathy suppression in yeast; S. cerevisiae FUS-expressing, growth rescue, OD600, 24 h; Potency, µM (top dose mostly 76.6 µM), actives largely listed as activators; hit rate 0.24% among 390,000;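 also: plate controls were DMSO vehicle for no effect and reference control for full effect; nearly all actives have a fitted effect of over 55% in size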
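FUS-expressing yeast, raffinose-pregrown, induced in 2% galactose minimal medium at OD 0.005; compounds in a dilution series, 24hr at 30C. Growth restoration read as absorbance at 600 nm. CP55940 positive control, DMSO negative.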
aSyn rescue – alpha-synuclein toxicity inhibition in yeast | AID 652106 | Yeast expressing alpha-synuclein, growth rescue, BacTiter-Glo, 24 h | Potency, µM (top dose mostly 46.1 µM), for the others: at the top dose growth rescue (activation), most hits filed as activators | hit rate 0.14% among 370,000; also: % of control where 0% means no effect; nearly all actives have a fitted effect of over 65% in size
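Screening used galactose-induced yeast with toxic alpha-synuclein levels, exposed to compound for 24 hr at 30 deg C. Cell growth, read with BacTiter-Glo luminescence, gave the measured signal.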
Abeta rescue – restores growth of yeast expressing A-beta42 peptide. yeast expressing A-beta42, growth rescue, OD600, 48 h; response scale: 0% DMSO, 100% iron-clioquinol control. Potency, µM (top dose mostly 46.1 µM), actives largely listed as activators. hit rate 0.063% among 410,000. AID 1347071; also: nearly all actives have a fitted effect of over 55% in size
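Yeast A-beta toxicity model in growth medium with pinned compounds, 48 h at 30 C; growth read as absorbance at 600 nm. Normalized to FeCl3/clioquinol equimolar mix (positive) and DMSO (negative).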
TDP43 rescue – inhibitors of TDP-43 toxicity in yeast; AID 652104; TDP-43 expressing yeast growth rescue, BacTiter-Glo, 24 h; hit rate 1.8% among 410,000; Potency, µM (titrated, usually from 46.1 µM), for inactives: top-dose growth rescue (activation), usual class: activators; also: % of control where 0% means no effect; nearly all actives have a fitted effect of over 50% in size
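Cell-based yeast growth screen: TDP-43 expression induced in galactose, inoculum OD600=0.02 after raffinose pregrowth to mid-log. Read-out BacTiter-Glo luminescence at 24 hr, 30 deg C; inhibition of toxicity seen as signal increase.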
* = called active by the depositor; i = inactive; ? = inconclusive; . = no result given; ! = not active in a repeat; [ ] = dose if it differs, or a comment. A selection: hits, their analogues and other compounds. The true share with any hit is near 2.1%. Calls follow the shape of the dose curve; as a rule, active = well fitted curve in the direction sought with a large enough effect; inconclusive = small, poorly fitted or top-dose-only effect, or another doubt; inactive = no such curve, though single readings can be large; an effect the other way counts as inactive or inconclusive. Potency is read from the fitted curve at half-maximal effect.

SMILES	FUS yeast rescue	aSyn rescue	Abeta rescue	TDP43 rescue
Cc1cc(O)c(C2(O)C(=O)Nc3cc(Br)ccc32)cc1C (stereo unspecified)	i	11.0%	i	-13.6%
Cc1ccc(OCCC(=O)OCC(=O)NC2CCCCC2)cc1	i	-1.2%	i	1.2%
C=CCn1c(SCc2ccc3nonc3c2)nnc1-c1cccs1	i	11.5%	i	17.8µM*
O=C(Nc1cccc(N2CCCC2)c1)c1cccs1	i	0.5%	i	-16.4%
Cc1ccc2c(Cl)cc(Cl)c(OCC(=O)O)c2n1	i	-8.0%	i	14.1µM*
Cc1cc(F)ccc1S(=O)(=O)Nc1ncnc2sc3c(c12)CCC3	i	9.4%	i	20µM*
CCc1nc2ccc(C(=O)NCc3ccccc3OC)cn2c1N(CCC(C)C)CCN(C)C	i	-4.8%	i	-1.9%
CCc1ccc(NC(=O)c2cc(S(=O)(=O)NC3CCCC3)ccc2F)cc1	i	.	i	20µM*
O=C(C1CC1)N1CCN(c2nc3ccccc3s2)CC1	i	12.4%	i	-7.6%
c1ccc(Sc2ncnc3ccccc23)cc1	i	8.9%	i	12.6µM*
O=C(Nc1ccc(-n2nncc2-c2ccccc2)cc1)c1ccccc1	.	-1.6%	.	.
O=C(c1ccccc1)c1ccc2ccccc2c1	i	-12.8%	i	-15.0%
Cc1cccc(CN2C(=O)c3ccccc3S(=O)(=O)c3ccc(C(=O)N(C)Cc4ccccc4)cc32)c1	?	.	i	14.4%
CCCc1cnc(N2CCN(C(=O)c3ccccc3)CC2)nc1	i	6.5%	i	11.2µM*
O=c1oc2c(CN3CCOCC3)c(O)ccc2cc1-c1ccc(Cl)cc1	i	.	i	12.6µM*
O=S(=O)(Nc1ncnc2sc3c(c12)CCC3)c1ccc2ccccc2c1	?	-36.5%	i	-10.4%
CC(C)(C)c1ccc(-c2cn(C[C@H](Cc3ccccc3)n3c(=O)c4ccccc4n3Cc3ccco3)nn2)cc1	i	.	.	.
COc1cccc(OC)c1C(=O)OCC(=O)Nc1ccc(OC(F)(F)F)cc1	i	-3.9%	i	14.1µM*
CC1(C)CC2(CCCN3C(=O)CSC32)CCS1 (stereo unspecified)	i	-10.3%	i	14.5%
Cn1c(CNc2ccccn2)c(C#N)c2ccccc21	i	-11.3%	i	-26.4%
CC(CCc1ccccc1)NC(=O)COC(=O)c1cccn1C (stereo unspecified)	i	2.2%	i	27.7%
O=C(c1ccc(COc2ccc(Cl)cc2Cl)o1)N1CCCC1	.	4.3%	i	12.6µM*
O=C(NC1CCCCC1)c1cc(-c2ccccc2Cl)on1	i	-4.8%	i	11.3%
Cc1ccc(CC(=O)NCc2nc(-c3cccc(C)c3)no2)cc1	i	.	i	17.8µM*
O=C(c1ccoc1)N1CCN(c2cc(-c3cccnc3)nc3cc(-c4cccc(Cl)c4)nn23)CC1	?	-0.8%	i	7.94µM*
SMILES	FUS yeast rescue	aSyn rescue	Abeta rescue	TDP43 rescue
Cc1cc(NC(=O)Nc2cccc(Cl)c2)n(-c2ccccc2)n1	i	3.9%	i	-2.2%
CC(C)(C)c1ccc(S(=O)(=O)Nc2ccc(C(O)(C(F)(F)F)C(F)(F)F)cc2)cc1	?	-25.0%	?	35.5µM*
O=C(O)c1ccc(N=C2SCC(=O)N2Cc2ccccc2)cc1	i	24.7%	i	?
O=[N+]([O-])c1ccc(Oc2ccc(S(=O)(=O)Nc3ccccc3)cc2)cc1	i	3.2%	i	2.82µM*
Cc1cccc(N(C)c2nc3ccc(C)cc3n3cnnc23)c1	i	.	i	12.6µM*
O=C(Nc1cccc(C(F)(F)F)c1)C1Cc2c(-c3cccc(F)c3)ccnc2O1 (stereo unspecified)	?	?	i	25.1µM*
CCOC(=O)C1CCN(C2=NC(=O)/C(=C/c3ccc(Cl)cc3)S2)CC1	i	5.7%	i	20µM*
COc1ccc2c(CC(=O)N3CCN(S(=O)(=O)c4cccs4)CC3)coc2c1	i	2.2%	i	24.8%
CC1(C(=O)NC2CCCC2)CCN1C(=O)Cc1ccc(-c2ccccc2)cc1 (stereo unspecified)	i	?	i	?
COc1cccc(-c2nc(CSCC(=O)N3CCc4ccccc43)c(C)o2)c1	i	0.7%	i	?
CCC1CN(C(=O)N2CCC(C(=O)N3CCN(c4cc(C)ccc4C)CC3)CC2)c2ccccc2O1 (stereo unspecified)	?	.	i	22.4µM*
CCOc1ccc(OCC)c(NS(=O)(=O)c2cccc3nsnc23)c1	i	1.0%	i	12.6µM*
CC(C)C[C@H](NC(=O)c1nc[nH]c1C(=O)NC(c1ccccc1)c1ccccc1)C(=O)OC(C)(C)C	14.1µM*	6.7%	i	-13.6%
O=c1oc(-c2ccccc2)nc2sc3c(c12)CCC3	i	1.1%	i	6.5%
C[C@@H](C(=O)NCCc1ccccc1)N1C(=O)N2CCc3c([nH]c4ccccc34)[C@@]2(C)C1=O	i	?	i	35.5µM*
Cc1c([N+](=O)[O-])cnc(Sc2ccccc2)c1[N+](=O)[O-]	i	-23.8%	i	22.4µM*
CNS(=O)(=O)c1ccc(N=Cc2c(C)[nH]n(-c3ccc(C)cc3C)c2=O)cc1	i	-0.8%	i	-7.9%
O=S1(=O)C=C(Sc2nc3cc(Cl)ccc3o2)c2ccccc21	i	-8.3%	i	12.6µM*
Cc1ccccc1CSc1nnc(-c2cccs2)n1Cc1ccco1	i	7.4%	i	10.6%
CC(=O)Nc1cccc(C(=O)OCC(=O)NC(=O)Cc2ccccc2)c1	i	1.3%	i	-2.0%
COc1cccc(S(=O)(=O)Nc2noc3ccccc23)c1	i	-0.1%	i	?
CCOC(=O)c1c(-c2ccccc2)csc1NC(=O)c1nc(S(=O)(=O)CC)ncc1Cl	i	.	i	3.98µM*
Cc1cccc(Cn2cc(C(=O)c3ccccc3)c(=O)c3cc4c(cc32)OCO4)c1	i	.	i	35.5µM*
CCCCC(=O)NNC(=S)NC(=O)c1ccc(C)cc1	i	3.55µM*	i	-74.9%
OC(c1ccc(F)cc1)c1nc(-c2cc3ccccc3o2)cs1 (stereo unspecified)	i	?	?	25.1µM*
SMILES	FUS yeast rescue	aSyn rescue	Abeta rescue	TDP43 rescue
COc1ccc(Cl)cc1Cn1c(C)c(C(=O)NCc2ccc(F)cc2)sc1=O	?	?	i	20µM*
O=C(O)c1ccc(C=C(c2nc3ccccc3s2)c2nc3ccccc3s2)cc1	i	11.7%	i	-15.7%
CSc1cccc(NC(=O)CC(c2cccs2)N2Cc3ccccc3C2=O)c1 (stereo unspecified)	i	-4.4%	i	-5.0%
Cc1ccc(-c2csc(Nc3ccccn3)n2)cc1	i	-25.0%	?	3.16µM*
COc1cc(NC(=O)c2ccccc2)cc(OC)c1	i	3.55µM*	i	0.0%
Nc1ccc(-c2nc3ncccc3o2)c(Cl)c1	i	14.1µM*	i	-3.4%
NC(=O)c1ccccc1NC(=S)NC(=O)CCc1ccccc1	i	-15.6%	i	21.7%
Cn1cccc1C(=O)N1CCN(c2cccc(C(F)(F)F)c2)CC1	i	2.7%	i	?
